# Results as given in PubChem BioAssay (NCATS).
# Records with an inconclusive call do not appear. Calls of active or inactive are those of the source. The call rests on the fitted dose curve; in most records, active means well fitted inhibition curve with a large enough effect; inconclusive means small, poorly fitted or top-dose-only effect; inactive means flat fitted curve, though single readings scatter.
# Experiment: BET inhibitor-based combinations targeting novel dependencies in MECOM-rearranged (r) AML: AML-194 cell line (AID 2202237; further: nearly all actives have a fitted effect of over 40% in size)
# Settings: AML-194 (MECOM-r AML) viability, CellTiter-Glo, 48 h; series mostly up to 46 µM
# Summary of the method: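 Readout: CellTiter-Glo luminescence. Exposure: 48 h, 11 concentrations, 500 cells/well. Metric: AUC and within-line Z-AUC after DMSO/empty-well normalization.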
# Potency means the concentration at half of the fitted maximal effect.
row,Structure (SMILES),Potency
1,CC(C)[C@]12O[C@H]1[C@@H]1O[C@]13[C@]1(O[C@H]1C[C@H]1C4=C(CC[C@@]13C)C(=O)OC4)[C@@H]2O,46.8 nM (active)
2,COC(=O)[C@@]12OC[C@]34[C@H]([C@@H](O)[C@@H]1O)[C@@]1(C)CC(=O)C(O)=C(C)[C@@H]1C[C@H]3OC(=O)[C@H](OC(=O)/C=C(\C)C(C)C)[C@@H]24,5.9 nM (active)
3,C#CCN(C)[C@H](C)Cc1ccccc1,inactive
4,C[C@]12CC[C@H](O)CC1=CC[C@@H]1[C@@H]2CC[C@]2(C)C(=O)CC[C@@H]12,inactive
5,COc1cc2c(cc1F)C(c1ccccc1Cl)=Nc1c(n[nH]c1C)N2,2350 nM (active)
